# Assay results reported in PubChem BioAssay AID1839 (Johns Hopkins Ion Channel Center, 2009).
# Among all 2,400 compounds or so, about 220 (9.2%) were called active. The full list was thinned out, with actives kept by preference. Values without a mark were called inactive.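 Rule for the calls: active = signal change above the mean of dofetilide-free buffer controls plus 3 SD, so a positive margin; inactive = the rest.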
# Test: nonspecific flux effects in parental CHO-K1, confirmation, counter-screen for hERG block protection project, cell-based, CHO-K1 parental line, FluxOR thallium flux (AID 1839);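 note: compounds applied alone with no dofetilide to cells lacking hERG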
# Settings: CHO-K1 parental cells, FluxOR thallium flux fluorescence; at 10 µM
row,Structure (SMILES),"signal change vs control minus 3*SD hit threshold (margin above threshold, higher = more increase)"
1,CC(=O)c1ccc(S(=O)(=O)NCc2ccc(C(=O)N(C)CC(=O)Nc3cccc(F)c3)cc2)cc1,-20.8%
2,CCOC(=O)c1sc2nc(C)[nH]c(=S)c2c1C,-9.2%
3,O=c1c2cc(Br)ccc2nc(-c2ccc([N+](=O)[O-])cc2)n1O,6.7% (active)
4,Cc1ccc(-n2c(=S)[nH]c3sc4c(c3c2=O)CCC4)cc1,-20.7%
5,COC(=O)C(C)Sc1nnc(Cc2cc(=O)[nH]c(=O)[nH]2)n1-c1cccc(OC)c1 (configuration not stated),-26%
6,COCCn1c(=S)[nH]c2sc3c(c2c1=O)CCC(C)C3 (configuration not stated),18.3% (active)
7,CCOc1ccc2nc(N3C(=O)/C(=C/c4ccccc4)NC3=S)sc2c1,-18.8%
8,CCOc1ccc(NC(=S)NC(=O)c2ccco2)cc1,-15.7%
9,COc1ccc(C(=O)NNC(=O)C(=O)Nc2ccc(C)cc2)cc1,-5.7%
10,O=C(NC(=S)N1CCCc2ccccc21)c1ccc([N+](=O)[O-])cc1,-14.7%
11,CC(NC(=O)NC1CCCCC1)c1ccccc1 (configuration not stated),-8.9%
12,S=c1[nH]cnc2scc(-c3ccc(Cl)cc3)c12,-13.3%
13,COc1cccc(OCC(=O)NNC(=O)C(=O)Nc2cccc(C)c2)c1,0.8% (active)
14,CC(=O)OCC1O[C@@H](O[C@@H]2C[C@H]3C(C)(C)[C@H](OC(C)=O)CC[C@]3(C)[C@H]3CC[C@]45C[C@]4(CC[C@H]5[C@@H](C)C[C@@H](O)[C@H](O)C(C)(C)O)[C@@]32C)[C@H](O)[C@@H](O)[C@@H]1O (some centres not stated),-4.8%
15,COc1ccccc1C(=O)NNC(=O)C(=O)NCc1ccccc1,3.6% (active)
16,Cc1cccc(NC(=S)NC(=O)c2ccc(Br)o2)c1C,-13.6%
17,CCC1(C(=O)O)NC(c2cc(OC)ccc2O)C2C(=O)N(Cc3ccccc3)C(=O)C21 (configuration not stated),-29.6%
18,Cc1ccc(CC23CN4CCN(CC(C4)C2O)C3)c(C)c1 (configuration not stated),-14.8%
19,CCCCNC(=S)NNC(=O)c1ccc2c(c1)OCO2,-29.2%
20,CCOc1ccccc1NC(=S)NC(=O)c1ccco1,-16.7%
21,CSc1nc2c(c(=O)[nH]1)C(c1ccc(Br)cc1)CC(=O)N2 (configuration not stated),-22.1%
22,Cc1ccccc1Cc1c(C)nc2c(C(=O)NCc3ccc4c(c3)OCO4)cnn2c1C,-30.9%
23,C/C(=N/NC(=O)c1cc2ccccc2cc1O)c1ccco1,3.4% (active)
24,CCCN(CCC)C(=S)NC(=O)c1ccc(Cl)cc1Cl,27% (active)
25,O=c1c2ccc(Cl)cc2[nH]c(=S)n1CCC1=CCCCC1,4.8% (active)
26,O=C1OC(/C=C/c2ccc(Cl)cc2Cl)=NC/1=C\c1cccs1,-32.3%

row,Structure (SMILES),"signal change vs control minus 3*SD hit threshold (margin above threshold, higher = more increase)"
1,O=C(NC(=S)Nc1ccccc1)c1cncc(C#Cc2ccccc2)c1,-27.9%
2,COc1ccc(OC)c(NC(=S)NC(=O)c2ccc(Br)o2)c1,-21.4%
3,CCOc1ccc2nc(/N=C/c3nc(-c4ccccc4)oc3O)sc2c1,-18.5%
4,O=C(NC(=S)Nc1nc(-c2ccc([N+](=O)[O-])cc2)cs1)c1ccco1,1% (active)
5,S=c1nc(-c2ccc(Br)cc2)[nH]c2ccccc12,53.6% (active)
6,CC(NC(=O)c1ccncc1)C(C)(C)C (configuration not stated),-25.4%
7,CCN(c1ccccc1)S(=O)(=O)c1ccc(NC(=S)NC(=O)c2ccc(Br)o2)cc1,-20.8%
8,COc1ccc(C(CC(=O)N2CCOCC2)c2c(O)cc(OC)cc2OC)cc1 (configuration not stated),-27.3%
9,O=C(CN1C(=O)S/C(=C\c2cccs2)C1=O)Nc1ccc(C(=O)O)c(O)c1,-0.8%
10,Cn1c(=S)[nH]c2scc(-c3cccs3)c2c1=O,27.9% (active)
11,Cc1ccc(C(=O)NNC(=S)NC(=O)c2ccccc2)cc1,-43.2%
12,CCOC(=O)c1c(C)[nH]c(C)c1S(=O)(=O)N1CCCCC1,-27.3%
13,CCOC(=O)/C(C)=N/NC(=O)c1ccc([N+](=O)[O-])cc1,-4.1%
14,Cc1nnc2ccc(-c3cccc(NC(=O)c4ccc(Cl)nc4)c3)nn12,-41.7%
15,CCc1ccc(C(=O)CSc2nc3ccccc3c(=O)[nH]2)cc1,-26.7%
16,CCOc1ccc(C(=O)N(CN2CCCC2=O)c2ccc(C)cc2)cc1,7.5% (active)
17,CC(C)(C)NC(=O)C(=O)NNC(=O)COc1ccc(Br)cc1,6.9% (active)
18,Cc1ccccc1-c1nnn(CC(=O)NCc2ccc3c(c2)OCO3)n1,-37.1%
19,CCc1ccc2c(c1)c(N=NC1=NC(=O)CS1)c(O)n2CC,1% (active)
20,O=C(NC(=S)N(CCO)Cc1ccccc1)c1cc(Br)ccc1Cl,-12.2%
21,S=C(N/N=C/c1ccccc1Cl)Nc1cccc(Cl)c1Cl,-4.6%
22,COc1ccc(C(=O)NNC(=O)C(=O)Nc2ccc(C)c(Cl)c2)cc1,-14.1%
23,COc1ccc(-c2csc(NC(=S)NC(=O)c3ccco3)n2)cc1,-14%
24,CCC1CCc2c(sc(NC(=O)C3CC=CCC3C(=O)O)c2C#N)C1 (configuration not stated),-5.5%
25,Nn1c(SCC(=O)Nc2ccc(OC(F)F)cc2)nnc1-c1ccco1,-27%
26,Nc1ccc2c(c1)C(=O)C(=O)c1ccccc1-2,-22.4%

row,Structure (SMILES),"signal change vs control minus 3*SD hit threshold (margin above threshold, higher = more increase)"
1,N=C1S/C(=C\c2ccc(-c3cccc(Cl)c3)o2)C(=O)N1c1nccs1,-18.8%
2,CCCCCCC1CCC(C(=O)N2CCOCC2)CC1 (configuration not stated),-21.3%
3,O=C(N/N=C\c1coc2ccccc2c1=O)c1ccco1,-25.6%
4,CCn1c(O)c(N=NC2=NC(=O)CS2)c2ccccc21,-27%
5,FC(F)(F)c1cnc2c(c1)[nH]c(=S)n2-c1ccc(Cl)cc1,-16.7%
6,COc1cccc(/C=N/n2c(SC)nnc2-c2ccccc2)c1O,-24.3%
7,Cn1nc(C(F)(F)F)c(-c2ccc(Br)cc2)c1NC(=O)c1cccnc1,-37.7%
8,COc1ccccc1NC(=S)NC(=O)c1ccc(-c2ccc(Cl)cc2)o1,-22.6%
9,O=C(NC(=S)Nc1cccnc1)c1cc2ccccc2o1,-7.1%
10,COC(=O)c1c(NS(=O)(=O)Cc2ccccc2)sc2c1CCCC2,-1.7%
11,CCOC(=O)C1C(c2ccccc2)C(C(=O)OCC)C1c1ccccc1 (configuration not stated),-27.3%
12,CCCCn1c(=S)[nH]c2ccccc2c1=O,-18.2%
13,Cc1cc(=S)nc(-c2ccccn2)[nH]1,-18.7%
14,Cc1cc(C)n(-c2nc3sc4c(c3c(=O)[nH]2)CCCC4)n1,-29.7%
15,CCCCSc1nnc(CCC)n1N,-30.7%
16,O=C1CSC(=S)N1/N=C/c1cc(Br)ccc1O,-42.6%
17,CCn1c(SCC(=O)NC(=O)NCc2ccco2)nc2sc(C)c(C)c2c1=O,-17.8%
18,Cc1nnc(NC(=O)CN2CCN(Cc3ccc(F)cc3Cl)CC2)s1,-35.7%
19,CCN(CC)C(=O)CN1C(=O)c2cccc3cccc(c23)C1=O,-21.1%
20,COc1ccccc1CNC(=O)COC(=O)c1ccccn1,-28.9%
21,O=C(NC(=S)Nc1ccc(N2CCOCC2)c(Cl)c1)c1sc2ccccc2c1Cl,-3.9%
22,CN(C)S(=O)(=O)c1cc(NC2CC(=O)N(c3ccc(F)cc3)C2=O)ccc1Cl (configuration not stated),-30.5%
23,O=C(NC(=S)N1CCc2ccccc21)c1ccco1,-18.3%
24,CCOP(=O)(OCC)C(NC(=O)c1ccc(OC)c(OC)c1)c1ccccc1 (configuration not stated),-21.4%
25,COc1ccc(-c2oc3ccccc3c(=O)c2OC(C)=O)cc1,-22.3%
26,COC(=O)c1sccc1NC(=S)N1CCN(C)CC1,-34.3%

row,Structure (SMILES),"signal change vs control minus 3*SD hit threshold (margin above threshold, higher = more increase)"
1,Cc1ccc(NC(=O)c2c([N+](=O)[O-])c(C(C)(C)C)nn2C)cc1,-22.3%
2,S=c1[nH]nc(CSc2nc3ccccc3s2)n1C1CCCCC1,-26.3%
3,Oc1c(Br)cc(Br)cc1C=Nc1ccc2c(c1)OCCO2,-5.9%
4,S=c1nc(C2CCCCC2)n(-c2ccccc2)[nH]1,-0.7%
5,CCn1c(SC(C)C(=O)O)nc2sc3c(c2c1=O)CCC3 (configuration not stated),-5.9%
6,Cn1cc(/C=C2\SC(=O)NC2=S)c2ccccc21,-27.6%
7,CCN(CC)C(=S)NC(=O)c1ccc(OC)c(Br)c1,-18.8%
8,C=CCN(CC=C)C(=S)NC(=O)c1ccc(C)c(Br)c1,48.9% (active)
9,CCCCCCCC/C=C\CCCCCCCC(=O)O,-20.7%
10,Cc1ccc(Nc2cc(C)nn2-c2nc(C)cc(=O)[nH]2)cc1,15.1% (active)
11,O=C1NC(=O)C2(COC(c3cccc([N+](=O)[O-])c3)OC2)S1 (configuration not stated),-28.4%
12,Cc1cc(C)c(NC(=O)C2CC3CCC2C3)c(C)c1 (configuration not stated),-16.2%
13,CC(=O)c1c(NC(=O)c2ccccc2)[nH]c(-c2ccccc2)nc1=S,-26.3%
14,O=C(NC(=S)Nc1nc2ccccc2s1)c1ccco1,9.2% (active)
15,CCC(=O)N1CCN(c2nc(CC)nc3sc4c(c23)CCCC4)CC1,-56%
16,S=c1[nH]nc(Nc2ccc(Cl)cc2)s1,-36.9%
17,O=c1c2cc(Cl)ccc2nc(-c2ccc(Cl)c(Cl)c2)n1O,62.4% (active)
18,CCCCNC(=O)c1onc(CSc2nc3ccccc3[nH]2)c1C(=O)NCCCC,-27.7%
19,N=C1C(=O)OCC1c1cc(Cl)ccc1NC(=O)Nc1ccccc1 (configuration not stated),-31.4%
20,CC(=O)Nc1ccc(S(=O)(=O)NC2(C(F)(F)F)C(=O)Nc3c2c(=O)[nH]c(=O)n3C)cc1 (configuration not stated),-24.3%
21,CC[C@@H](C(=O)[C@@H](C)[C@@H](O)[C@H](C)CCc1ccc(C)c(O)c1C(=O)O)[C@H]1O[C@](CC)([C@H]2CC[C@](O)(CC)[C@H](C)O2)C[C@@H]1C,58.8% (active)
22,CC1CCCCC1NC(=S)NC(=O)c1cccs1 (configuration not stated),3.7% (active)
23,CCC1(c2ccc(Cl)cc2)NC(=S)N(c2ccc(C)c(C)c2)N1 (configuration not stated),40.7% (active)
24,O=C(O)c1ccccc1NC(=O)c1cc2ccccc2oc1=O,-21.3%
